Measurements as given in PubChem BioAssay AID1986 (Sanford-Burnham Center for Chemical Genomics, 2009).
About 890 (0.31%) of roughly 290,000 compounds were called active. Cut-off read from the data, not from the text of the source: active = inhibition mostly above about 52% (no sharp cut-off); inactive = mostly below about 76%. For the sample, actives were picked, then their nearest neighbours and some compounds at random.

Assay: inhibitors of HIV fusion peptide binding, primary screen, biochemical, uHTS, fluorescence dequenching (AID 1986)
Settings: cell-free peptide binding, 30 min, stronger effect = higher value
[1] = measured here: repeat confirmation average inhibition, at 18.6 µM

SMILES	inhibition (at 20 µM)	inhibition [1]
CCOC(=O)Cn1c(=O)n(Cc2ccc(C)cc2)c(=O)c2cccnc21	1.3% (inactive)	
COc1ccc(C2NC(=O)c3ccccc3O2)cc1 (stereo not given)	-1.3% (inactive)	
CC(C)CC(C(=O)Nc1oc(-c2ccco2)c(-c2ccco2)c1C#N)N1C(=O)c2ccccc2C1=O (stereo not given)	-0.7% (inactive)	
O=C1/C(=C\c2ccc(Br)o2)Cc2ccccc21	21.7% (inactive)	
CC(C)CNC(=S)N(CCN(C)C)Cc1cc2cc3c(cc2[nH]c1=O)OCO3	-2.4% (inactive)	
Cc1ccc(N=C2NC(=O)/C(=C\c3cccs3)S2)cc1C	1.6% (inactive)	
CCOC(=O)c1c(-c2ccccc2)csc1NC(=O)/C(C#N)=C/c1ccc(OC)c(OC)c1	24.6% (inactive)	
O=C(O)c1c2c(nc3ccccc13)/C(=C/c1ccc(O)cc1)CC2	77.1% (active)	
NC(=O)C1CCN(C(=O)COc2ccc3c4c(c(=O)oc3c2)CCCC4)CC1	-2.1% (inactive)	
CCN(CC)C(=O)Cn1c(C)c(/C=C/c2cc[n+](C)cc2)c2ccccc21	115% (active)	54.5%
CCCCc1nc2cc(C(=O)N3CCNC(=O)C3)ccc2o1	0.8% (inactive)	
Cc1ccc(CS(=O)(=O)Cc2ccc(C(=O)NCCc3ccccc3)o2)cc1	0.5% (inactive)	
Cc1cccc(C)c1NC(=O)CN(C)C(=O)c1ccccc1C(=O)N(C)Cc1ccccc1	-1.3% (inactive)	
COc1cc(/C=C2/C(=N)N3C(=NC2=O)SN=C3S(=O)(=O)C(C)C)ccc1OS(=O)(=O)c1ccccc1	71.6% (active)	
O=C(c1cc(S(=O)(=O)N2CCCCC2)ccc1Cl)N1CCOCC1	0.1% (inactive)	
CC(C)(C)NC(=O)CSc1ccc(C(C)(C)C)cc1	-2.2% (inactive)	
C[n+]1ccc(/C=C/c2c[nH]c3ccc(F)cc23)cc1	77.8% (active)	85.8%
Cc1cc(S(=O)(=O)N2CCOCC2)ccc1OCC(=O)Nc1cccc(F)c1	-1.3% (inactive)	
O=C(CC1SC(=O)N(Cc2ccccc2Cl)C1=O)Nc1nccs1 (stereo not given)	-0.8% (inactive)	
CC(C)c1ccc(N(CC(=O)NCc2ccc(F)cc2)C(=O)c2csnn2)cc1	-1.1% (inactive)	
O=C(/C=C/c1ccccc1)NCCSCc1ccccc1Cl	-2.6% (inactive)	

SMILES	inhibition (at 20 µM)	inhibition [1]
CC(C)CNC(=O)c1cccc(NC(=O)c2ccco2)c1	-0.6% (inactive)	
CCCCc1ccc(S(=O)(=O)N2CCN(C(=O)c3ccco3)CC2)cc1	2% (inactive)	
CCN(CC)c1ccc(/C=C(\C#N)c2ccccn2)cc1	19.5% (inactive)	
COCC(C)n1c(SCC(=O)c2cc(C)n(C)c2C)nc2ccccc2c1=O (stereo not given)	0.2% (inactive)	
O=C(CCCl)Nc1cc(SCCO)cc([N+](=O)[O-])c1	0.1% (inactive)	
CCN(CC)C(=O)Cn1c(=O)n(C)c2ccccc21	-1.6% (inactive)	
COC(=O)Cn1c2ccc(OC)cc2c2nc3ccccc3nc21	9.1% (inactive)	
Cn1cc(CN2CCN(CC(C)(C)C)C(CCO)C2)c2ccccc21 (stereo not given)	2.5% (inactive)	
CC(=O)Nc1ccc(S(=O)(=O)/N=C2/NC(=O)/C(=C\c3ccco3)S2)cc1	41.2% (inactive)	
COc1cc(/C=N/NC(=S)NCCN2CCOCC2)cc(OC)c1OC	-0.8% (inactive)	
CCOC(=O)c1ccc(N=Nc2c(C)c(C#N)c(O)[nH]c2=O)cc1	4.3% (inactive)	
N#CC1CC(c2ccc([N+](=O)[O-])cc2)=NN1c1ccc([N+](=O)[O-])cc1 (stereo not given)	83.7% (active)	
Cc1ccc(S(=O)(=O)Nc2nc(-c3ccc(F)cc3)cs2)cc1	20% (inactive)	
COc1ccc(/C=c2\s/c(=C/C(=O)c3ccc(C)cc3)[nH]c2=O)cc1OC	77.2% (active)	
O=C1NC(=O)/C(=C\c2ccccc2OCc2ccccc2)S1	47.5% (inactive)	
Cc1ccccc1NC(=O)CN1C(=O)S/C(=C\c2cccn2-c2cccc(C(=O)O)c2)C1=O	-1.1% (inactive)	
O=C(/C=C/c1ccc([N+](=O)[O-])cc1)Nc1cccc(C(=O)Nc2ccccc2C(=O)O)c1	54.1% (active)	
O=C(O)C(Cc1ccccc1)N1C(=O)/C(=C/c2cccnc2)SC1=S (stereo not given)	1.1% (inactive)	
O/N=C\c1ccc2noc(-c3ccc(Cl)cc3)c2c1	0% (inactive)	
NC(=O)c1c(NC(=O)c2ccccc2F)sc2c1CCCC2	-0.3% (inactive)	
CCOC(=O)CC1C(=O)NCCN1c1nc2c(C)cccn2c(=O)c1/C=C1\SC(=S)N(C(C)CC)C1=O (stereo not given)	137% (inactive)	

SMILES	inhibition (at 20 µM)	inhibition [1]
c1ccc2[nH]c3cc4ncnc4cc3nc2c1	59.7% (active)	95.9%
CCOC(=O)C1Nc2ccc(C(=O)O)cc2C2C=CCC12 (stereo not given)	38% (inactive)	
CC(C)(C)C(=O)/C=c1\s/c(=C\c2ccc(-c3ccc([N+](=O)[O-])cc3)o2)c(=O)n1CC(=O)NC(N)=O	76.8% (active)	
COC(=O)c1ccc2c(c1)C(C)(C)C(/C=C/c1ccccc1O)=[N+]2C	143% (inactive)	
CC(=O)Nc1cccc(NC(=O)c2ccc([N+](=O)[O-])cc2Cl)c1	3.5% (inactive)	
S=C(Nc1ccc(Oc2ccccc2)cc1)N1CCOCC1	-0.2% (inactive)	
Oc1ccccc1/C=N/n1c(-c2ccccc2)n[nH]c1=S	0.3% (inactive)	
CC(C)NC(=O)/C(C#N)=C\c1ccc(N(C)C)o1	78.6% (active)	59.9%
COc1cccc(CC(=O)NC2CCCN(Cc3ccc(Cl)cc3)C2)c1 (stereo not given)	-1% (inactive)	
NC(=O)CSc1nc(C23CC4CC(CC(C4)C2)C3)nc2ccccc12	-1.1% (inactive)	
CC(=O)Nc1ccc(/C=N/Nc2ccc(C(=O)c3c(C)cc4ccccn34)cc2[N+](=O)[O-])cc1	-5.5% (inactive)	
COc1ccc(OC)c(CCNC(=O)c2ccc3c(c2)N(Cc2ccc(F)cc2)CCS3)c1	-0.6% (inactive)	
CSc1cccc(NC(=O)c2nnn(Cc3ccccc3)c2N)c1	-1.1% (inactive)	
O=C(O)C(Cc1ccccc1)n1cccc1 (stereo not given)	1.2% (inactive)	
Cc1cc(/C=C2/C(=O)N(C)C(=S)N2C)ccc1N1CCCC1	54.2% (active)	
Cc1ccc(NC(=O)Cn2cnc3sc(C(=O)NCc4ccco4)c(C)c3c2=O)cc1Cl	-1.5% (inactive)	
CN(c1ccc(C(=O)N2CCCCC2)cc1)S(=O)(=O)c1cccs1	0.7% (inactive)	
O=C(O)c1ccccc1-c1ccc(/C=C2\SC(=O)N(c3ccccc3)C2=O)o1	11% (inactive)	
Cc1cc(C)cc(OCC(=O)Nc2nc(-c3cccnc3)cs2)c1	-0.2% (inactive)	
